# According to the supplement of paper PMC8728848:
# The full list was thinned out, with the strongest signals kept by preference.
# B1: CD83 (Homo sapiens) (protein)
# chain: MSRGLQLLLLSCAYSLAPATPEVKVACSEDVDLPCTAPWDPQVPYTVSWVKLLEGGEERMETPQEDHLRGQHYHQKGQNGSFDAPNERPYSLKIRNTTSCNSGTYRCTLQDPDGQRNLSGKVILRVTGCPAQRKEETFKKYRAETSEQKLISEEDLSRGSDDDDKAEPRGP
# What was measured:
# Experiment in all cases: glycan array binding signal (z-score within array); higher = stronger binding
# Conditions in all cases: glycan notation: IUPAC condensed, linker removed
# [1] = molecular target: Fuc(a1-2)Gal(b1-3)[Fuc(a1-4)]GlcNAc
# In short: (§1)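 From the Consortium for Functional Glycomics database, 3228 arrays were curated, keeping only those whose protein sequence was available. Binding is given as a within-array Z-score averaged across arrays sharing a protein sequence and across linkers. Negative Z-scores can be read as non-binding.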
# Fuc(a1-2)GlcNAc = molecular target: Fuc(a1-2)GlcNAc
# In short: as §1
# [2] = molecular target: Fuc(a1-2)[GalNAc(a1-3)]Gal(b1-3)GlcNAc
# In short: as §1
# [3] = molecular target: Gal(b1-3)GalNAc(b1-4)Gal(b1-4)Glc
# In short: as §1
# [4] = molecular target: Gal(b1-3)GlcNAc(b1-3)Gal(b1-4)Glc
# In short: as §1
# [5] = molecular target: Gal(b1-3)[Fuc(a1-4)]GlcNAc(b1-3)Gal(b1-4)[Fuc(a1-3)]GlcNAc
# In short: as §1
# [6] = molecular target: Gal(b1-4)GlcNAc(b1-3)Gal(b1-4)GlcNAc(b1-3)Gal(b1-4)GlcNAc
# In short: as §1
# Gal3S6S(b1-4)GlcNAc6S = molecular target: Gal3S6S(b1-4)GlcNAc6S
# In short: as §1
# GalNAc(a1-3)GalNAc = molecular target: GalNAc(a1-3)GalNAc
# In short: as §1
# [7] = molecular target: GlcNAc(b1-3)Gal(b1-4)GlcNAc
# In short: as §1
# GlcNAc(b1-3)Man = molecular target: GlcNAc(b1-3)Man
# In short: as §1
# [8] = molecular target: GlcNAc(b1-3)[GlcNAc(b1-6)]GalNAc
# In short: as §1
# [9] = molecular target: Man(a1-2)Man(a1-3)[Man(a1-2)Man(a1-6)]Man(a1-6)[Man(a1-2)Man(a1-2)Man(a1-3)]Man(b1-4)GlcNAc(b1-4)GlcNAc
# In short: as §1
# [10] = molecular target: Man(a1-2)Man(a1-6)[Man(a1-3)]Man(a1-6)[Man(a1-2)Man(a1-2)Man(a1-3)]Man
# In short: as §1
# [11] = molecular target: Man(a1-3)[Man(a1-6)]Man(a1-6)[Man(a1-2)Man(a1-3)]Man(b1-4)GlcNAc(b1-4)GlcNAc
# In short: as §1
# [12] = molecular target: Man(a1-3)[Man(a1-6)]Man(a1-6)[Man(a1-3)]Man(b1-4)GlcNAc(b1-4)GlcNAc
# In short: as §1
# [13] = molecular target: Neu5Ac(a2-3)Gal(b1-3)GalNAc(b1-3)Gal(a1-4)Gal(b1-4)Glc
# In short: as §1
# [14] = molecular target: Neu5Ac(a2-3)Gal(b1-3)GlcNAc6S
# In short: as §1
# [15] = molecular target: Neu5Ac(a2-3)Gal(b1-3)[Neu5Ac(a2-3)Gal(b1-4)]GlcNAc
# In short: as §1
# [16] = molecular target: Neu5Ac(a2-3)Gal(b1-4)[Fuc(a1-3)]GlcNAc(b1-3)Gal(b1-4)GlcNAc
# In short: as §1
# [17] = molecular target: Neu5Ac(a2-3)Gal(b1-4)[Fuc(a1-3)]GlcNAc(b1-3)Gal(b1-4)[Fuc(a1-3)]GlcNAc(b1-3)Gal(b1-4)[Fuc(a1-3)]GlcNAc
# In short: as §1
# [18] = molecular target: Neu5Ac(a2-3)Gal(b1-4)[Fuc(a1-3)]GlcNAc(b1-6)[Gal(b1-3)]GalNAc
# In short: as §1
# [19] = molecular target: Neu5Ac(a2-3)Gal6S(b1-4)[Fuc(a1-3)]GlcNAc
# In short: as §1
# [20] = molecular target: Neu5Ac(a2-3)GalNAc(b1-4)GlcNAc
# In short: as §1
# [21] = molecular target: Neu5Ac(a2-6)Gal(b1-4)GlcNAc(b1-3)Gal(b1-4)[Fuc(a1-3)]GlcNAc(b1-3)Gal(b1-4)[Fuc(a1-3)]GlcNAc
# In short: as §1
# [22] = molecular target: Neu5Ac(a2-8)Neu5Ac(a2-8)Neu5Ac(a2-3)Gal(b1-4)Glc
# In short: as §1
# [23] = molecular target: Neu5Ac(a2-8)Neu5Ac(a2-8)Neu5Ac(a2-3)[GalNAc(b1-4)]Gal(b1-4)Glc
# In short: as §1
binder,measurement,setting,value
B1,glycan array binding signal (z-score),[1],-0.388
same,glycan array binding signal (z-score),Fuc(a1-2)GlcNAc,-0.045
same,glycan array binding signal (z-score),[2],-0.222
same,glycan array binding signal (z-score),[3],-0.09
same,glycan array binding signal (z-score),[4],-0.32
same,glycan array binding signal (z-score),[5],-0.243
same,glycan array binding signal (z-score),[6],-0.142
same,glycan array binding signal (z-score),Gal3S6S(b1-4)GlcNAc6S,-0.129
same,glycan array binding signal (z-score),GalNAc(a1-3)GalNAc,-0.329
same,glycan array binding signal (z-score),[7],-0.162
same,glycan array binding signal (z-score),GlcNAc(b1-3)Man,-0.188
same,glycan array binding signal (z-score),[8],-0.453
same,glycan array binding signal (z-score),[9],2.96
same,glycan array binding signal (z-score),[10],-0.272
same,glycan array binding signal (z-score),[11],11.7
same,glycan array binding signal (z-score),[12],0.723
same,glycan array binding signal (z-score),[13],0.647
same,glycan array binding signal (z-score),[14],8.93
same,glycan array binding signal (z-score),[15],-0.458
same,glycan array binding signal (z-score),[16],0.381
same,glycan array binding signal (z-score),[17],-0.243
same,glycan array binding signal (z-score),[18],-0.12
same,glycan array binding signal (z-score),[19],-0.131
same,glycan array binding signal (z-score),[20],-0.291
same,glycan array binding signal (z-score),[21],0.014
same,glycan array binding signal (z-score),[22],3.7
same,glycan array binding signal (z-score),[23],2.88
